# Only some compounds are listed: those with a hit (about 9.5% of all), similar ones and a draw of the others.
# Tau ThT inhib: qHTS for Inhibitors of Tau Fibril Formation, Thioflavin T Binding; Potency, µM (doses to about 57.4 µM), actives largely listed as inhibitors; Microtubule-associated protein tau (Homo sapiens), P10636; AID 1460, 2008; recombinant tau K18 P301L, heparin-induced fibrillization, ThT fluorescence; 270,000 tested, 2.1% active; also: nearly all actives have a fitted effect of over 55% in size
# Target sequence (P10636 561-689 P618L limits assumed): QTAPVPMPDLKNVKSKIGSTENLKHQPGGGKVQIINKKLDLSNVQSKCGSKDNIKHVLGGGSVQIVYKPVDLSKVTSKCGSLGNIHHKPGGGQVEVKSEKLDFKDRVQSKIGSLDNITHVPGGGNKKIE
#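 Tau K18 P301L fragment (15 uM unlabeled plus 0.24 uM Alexa 594-labeled) in 100 mM sodium acetate pH 7 with compound, fibrillization induced by 20 uM heparin for 6 hr at 37 C. Thioflavin T (30 uM) added, fluorescence read after 1 hr (ex 450, em 510 nm).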
# HPGD block: qHTS Assay for Inhibitors of HPGD (15-Hydroxyprostaglandin Dehydrogenase). purified HPGD, NADH fluorescence kinetic, PGE2 substrate. 150,000 tested, 4.3% active. 15-hydroxyprostaglandin dehydrogenase [NAD(+)] (Homo sapiens), P15428. AID 894, 2007. Potency, µM, hits mostly inhibitors; active = well fitted inhibition curve with a large enough effect, not every such curve was filed as active; inconclusive = small, poorly fitted or top-dose-only effect, or another doubt; inactive = no such curve, though single readings can be large or run the other way
#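 NADH formation kinetics: reaction with 30 uM PGE2 and 1 mM NAD+ (final), 20 nM enzyme, Tris-HCl pH 8 with Tween 20, after 15 min compound preincubation at room temperature. Fluorescence change, last versus first of five reads.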
# NPSR antagonist: qHTS Assay for Antagonists of the Neuropeptide S Receptor: cAMP Signal Transduction. 220,000 tested, 1% active. CHO-NPSR cells, cAMP TR-FRET, antagonist mode. Potency, µM (top dose mostly 38.3 µM), hits mostly inhibitors; also: nearly all actives have a fitted effect of over 50% in size
# Target sequence (Q6W5P4 whole entry, looked up): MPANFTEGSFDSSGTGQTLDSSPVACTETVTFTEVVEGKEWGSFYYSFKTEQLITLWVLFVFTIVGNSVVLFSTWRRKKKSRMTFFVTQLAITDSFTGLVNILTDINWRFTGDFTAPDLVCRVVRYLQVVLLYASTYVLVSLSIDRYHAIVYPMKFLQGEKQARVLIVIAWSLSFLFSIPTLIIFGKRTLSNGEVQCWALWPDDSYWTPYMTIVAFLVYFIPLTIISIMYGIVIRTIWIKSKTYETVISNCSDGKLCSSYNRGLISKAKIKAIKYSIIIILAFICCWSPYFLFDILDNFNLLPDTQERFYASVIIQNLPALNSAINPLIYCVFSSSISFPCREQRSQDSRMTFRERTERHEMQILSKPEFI
# Tau FP inhib: qHTS for Inhibitors of Tau Fibril Formation, Fluorescence Polarization; Potency, µM (series often up to 57.7 µM), most hits filed as inhibitors; K18 P301L tau heparin fibrillization, Alexa594 FP, 6 h; Microtubule-associated protein tau (Homo sapiens), P10636; 280,000 tested, 0.39% active; also: nearly all actives have a fitted effect of over 55% in size
#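 K18 P301L tau (15 uM unlabeled/0.24 uM Alexa 594-labeled, final) + compound + heparin 20 uM final; 100 mM NaOAc pH 7; 6 hr 37 C; ThT 30 uM final added, 1 hr RT; FP ex 555/em 632 nm.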
# ALDH1A1 inh: qHTS Assay for Inhibitors of Aldehyde Dehydrogenase 1 (ALDH1A1); Aldehyde dehydrogenase 1A1 (Homo sapiens), P00352; 220,000 tested, 7.3% active; Purified ALDH1A1, NADH fluorescence, propionaldehyde substrate; AID 1030, 2008; Potency, µM (titrated, usually from 75.3 µM), most hits filed as inhibitors; active = well fitted inhibition curve with a large enough effect, not every such curve was filed as active; inconclusive = small, poorly fitted or top-dose-only effect, or another doubt; inactive = no such curve, though single readings can be large or run the other way
# Tau fluor counter: Counterscreen qHTS for Inhibitors of Tau Fibril Formation, Fluorescence Polarization; tau K18 P301L Alexa594 fluorescence, heparin fibrillization; 280,000 tested, 0.93% active; Potency, µM (doses to about 57.7 µM); also: nearly all actives have a fitted effect of over 55% in size
#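 Human tau K18 P301L (15 uM unlabeled, 0.24 uM Alexa 594-labeled) in 100 mM sodium acetate pH 7 with 20 uM heparin, 6 hr at 37 C. ThT 30 uM added, 1 hr ambient; Alexa 594 FP and total fluorescence read at 555/632 nm.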
# Numbers stand for hits; 0 = inactive; ? = inconclusive; - = no result shown; ! = not active in a repeat; [ ] = remark or other dose. Unless noted, calls follow the shape of the dose curve; as a rule, active = well fitted curve in the direction sought with a large enough effect; inconclusive = small, poorly fitted or top-dose-only effect, or another doubt; inactive = no such curve, though single readings can be large; an effect the other way counts as inactive or inconclusive.
SMILES,Tau ThT inhib,HPGD block,NPSR antagonist,Tau FP inhib,ALDH1A1 inh,Tau fluor counter
CCOCCCNC(=O)C1CCC(CNS(=O)(=O)c2ccc(Cl)cc2)CC1 (centres undefined),0,0,0,0,?,0
CCn1c2ccccc2c2cc(/C=N/n3c(-c4cc(C)[nH]n4)n[nH]c3=S)ccc21,0,-,0,0,13µM,?
CCC(C)(C)NC(=O)C(c1ccc(F)cc1)N(Cc1ccc(OC)cc1)C(=O)c1cnccn1 (centres undefined),0,-,0,0,0,0
O=C(O)/C=C/C(=O)Nc1ccc(NC(=O)c2ccccc2)c(Cl)c1,0,-,0,0,2.2µM,0
CC(C)c1nc2c(c(=O)n(C)c(=O)n2C)n1C,0,-,0,0,-,0
O=C(CCNS(=O)(=O)c1ccc2c(c1)CCN2C(=O)C1CC1)Nc1ccc(Cl)cc1,0,-,-,?,-,0
Cc1cc(NC(=S)Nc2cccnc2)ccc1Br,0,-,0,0,22µM,0
CCCOc1ccc(Oc2nc(NCC(C)C)nc(N(C)C)n2)nn1,0,-,-,0,-,0
Cc1cccc(-n2c3nc(=O)[nH]c(=O)c-3cc3ccc(Cl)cc32)c1C,0,-,-,0,-,0
Cc1nc2ccccc2n1CC(O)COC1CCCCC1 (centres undefined),0,0,0,0,?,0
CCOC(=O)c1c(C)[nH]c(C)c1C(=O)CSc1nnnn1-c1ccccc1,0,0,0,?,32µM,0
Cc1cc(C(F)(F)F)nn1Cc1n[nH]c(=S)n1-c1cccc(Cl)c1,0,0,0,0,0,0
O=C(c1cccs1)N1CCCc2cc(NS(=O)(=O)c3ccc(F)cc3)ccc21,0,-,-,0,-,0
COc1ccc(-c2coc3cc(O)ccc3c2=O)c(O)c1O,10µM,7.08µM,-,15.8µM,8.91µM,12.6µM[quencher]
COc1ccc(NC(=O)CC2Oc3ccc(C)cc3NC2=O)cc1Cl (centres undefined),?,-,-,?,-,0
C=CCn1c(-c2ccccc2)c[nH]c1=S,0,?,0,0,?,0
CCOC(=O)c1c(NC(=O)CSc2nnc(-c3ccccc3C)n2C)sc(C(C)=O)c1C,?,?,0,0,25µM,0
O=C(/C=C\c1ccc(-c2ccccc2)o1)c1ccccc1,?,?,0,0,3.98µM,0
COCC(=O)Nc1nnc(C2CCCCC2)s1,0,0,0,0,?,0
CCOc1cccc(/C=C2\NC(=S)N(c3ccccc3)C2=O)c1O,14.1µM,-,0,0,20µM,?
COc1ccc(C(=O)N2CCC3(CCCN(c4cccc(-c5ccccc5)c4)C3)CC2)cc1,-,0,-,-,22.4µM,-
O=C(Oc1ccccc1)c1ccc(NC(=O)c2ccco2)cc1,0,13µM,0,0,18µM,0
CCN(CC)C(=O)CSc1nc2ccc(NC(=O)CSc3nnc(COc4ccccc4C)n3C)cc2s1,0,20µM,0,0,?,?
Cc1ccc2c(c1)C(=O)C(=O)N2Cc1ccc(OC(C)C)cc1,?,-,-,0,-,0
O=C(CN1C(=O)NC2(CCCC2)C1=O)N1CCN(C(=O)c2ccco2)CC1,0,0,0,0,0,0
SMILES,Tau ThT inhib,HPGD block,NPSR antagonist,Tau FP inhib,ALDH1A1 inh,Tau fluor counter
O=C(CN1C(=O)S/C(=C/c2ccc(N3CCOCC3)cc2)C1=O)N1CCOCC1,?,0,0,0,?,0
CCCCN1CCC(n2c(=O)[nH]c3ccccc32)CC1,0,0,?,0,0,0
O=C(COC(=O)c1cc(S(=O)(=O)N2CCc3ccccc3C2)ccc1Cl)NCc1ccco1,32µM,?,0,?,?,?
CC1CC2(CC(C)(C(=O)CSc3n[nH]c(-c4ccccc4Cl)n3)OC2=O)C(=O)O1 (centres undefined),0,?,0,0,18µM,0
O=C1C(Cl)=C(NCCN2CCCCC2)C(=O)c2ccccc21,10µM,-,?,0,0,?
CCCC(=O)C1=C(c2cccc(OC)c2)N(C(=O)CCC)n2c(C)nnc2S1,?,-,-,?,-,0
CCn1cc(C(=O)NCc2ccco2)c(=O)c2cc(S(=O)(=O)N3CCCCCC3)ccc21,0,0,?,0,8.9µM,0
CC(O)CCCCn1c(=O)c2c(ncn2C)n(C)c1=O (centres undefined),0,-,-,0,0,0
CCOC(=O)C1CCN(C(=O)COc2ccc(N(C)S(=O)(=O)c3ccc(C)cc3)cc2)CC1,0,-,0,0,18µM,0
Cc1ccc(C(CC(=O)N2CCOCC2)c2ccco2)cc1 (centres undefined),0,20µM,0,0,?,0
CCOc1ccc(NC(=O)/C(C#N)=C\c2ccc(-c3ccc(Cl)cc3)o2)cc1,1.4µM,-,-,0,-,0
CCN1CCc2c(sc(NC(=S)NC(=O)c3ccco3)c2C(N)=O)C1,?,-,0,0,7.94µM,0
CC1=C(C(=O)OCC2CCCO2)C(c2ccc(C)o2)C2=C(CC(c3ccc(N(C)C)cc3)CC2=O)N1 (centres undefined),?,0,0,0,10µM,0
COc1ccccc1NS(=O)(=O)c1ccc(Cl)c(NC(=S)NC(=O)C2CCCC2)c1,0,0,0,0,?,0
CCN(CC)S(=O)(=O)c1ccc(C(=O)/C=C/c2ccc(-c3ccc([N+](=O)[O-])cc3)o2)cc1,?,-,0,0,-,?
CNc1nc(-c2c(C)noc2C)nc2ccccc12,-,-,-,-,0,-
Cn1nc(-c2ccccc2)c(N2CCCCC2)cc1=O,0,-,0,0,28.2µM,0
CC(C)=CCN1CCNC(=O)C1CC(=O)NCc1nc(C)c(C)s1 (centres undefined),0,-,0,0,0,0
Cc1cc(C)cc(NC(=O)c2ncn(-c3ccccc3)n2)c1,?,-,-,0,-,0
CCN1CCc2c(sc(NC(=O)c3ccc(S(=O)(=O)N4CCOCC4)cc3)c2C(N)=O)C1,0,0,0,0,39.8µM,0
COCCOC(=O)c1ccccc1C(=O)OCCOC,-,0,-,-,0,-
COc1ccc(N=Cc2c(O)[nH]c3ccccc23)cc1,?,0,0,0,0,?
CCC(CC)C(=O)Nc1nnc2n1CCS2,0,-,-,0,-,0
COc1cccc(N2CCN(C(=O)CN3CCSc4ccc(S(=O)(=O)N(C)C)cc43)CC2)c1,0,-,-,0,-,0
CC(=O)c1ccc(NC(=O)/C=C/c2ccc(C)o2)cc1,?,-,-,0,-,0
S=C(Nc1ccccc1)Nc1ccc(Cl)cc1Cl,0,0,0,0,7.9µM,0
CN(Cc1cccc(F)c1)C(=O)c1ccc(S(=O)(=O)C(F)F)cc1,0,32µM,0,0,?,0
CCOc1ccc(CCNC(=O)c2cnc3sc(N4CCCCC4)nn3c2=O)cc1,0,-,-,0,-,0
Cc1ccc2oc(-c3ccc(C)c(NC(=O)C(C)(C)Oc4ccc(Cl)cc4)c3)nc2c1,0,-,-,0,-,0
COc1nnc(-c2ccc(N3CCCCC3)c(NC(=O)c3ccccc3Cl)c2)c2ccccc12,0,-,-,0,-,0

# Compound activity as filed in PubChem.
